Sa RN4220 lethal: S. aureus RN4220 growth inhibition | OD600, 16 h | 330,000 tested, 0.33% active | inhibition, % (concentration not given with the values) | AID 1259311; in the data active = inhibition above about 85%;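 note: plate controls were untreated cells for no effect and reference antibiotic for full effect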
ugtP null kill: growth inhibition of S. aureus ugtP deletion strain; S. aureus RN4220 ugtP deletion, OD600 growth, 16 h; growth inhibition, % (concentration not given with the values); 330,000 tested, 0.54% active; AID 1259309; in the data active = growth inhibition above about 68%;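 note: plate controls were untreated wells for no effect and antibiotic for full effect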
PriA SSB inh: blocks PriA binding to SSB C-terminal tail; inhibition, % at 33 µM; AlphaScreen SSBct-PriA binding, biotinylated peptide; AID 1272365; 430,000 tested, 0.6% active; in the data active = inhibition mostly above about 37%, no sharp cut-off; inactive = mostly below about 20%;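 note: plate controls were negative control peptide for no effect and reference peptide for full effect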
* = called active by the depositor; ! = repeats disagree. A selection: hits, their analogues and other compounds. The true share with any hit is near 1%.

Results for Cn1c(=O)n(CC(=O)O)c(=O)c2c1nc1n2CCN1c1ccc(F)cc1 ?
PriA SSB inh: -3

Results for Cc1c(C(=O)N2CCN(Cc3ccc4c(c3)OCO4)CC2)cccc1[N+](=O)[O-] ?
Sa RN4220 lethal: 3; ugtP null kill: 7; PriA SSB inh: -5

What do the screens show for `CO[C@@](C)(CNC(=O)C1(c2ccc(F)cc2)CC1)c1ccccc1F`?
PriA SSB inh: 8

Results for CCOC(=O)c1c2c(n(Cc3ccccc3)c1C)C(=O)C(=O)c1ccccc1-2 ?
PriA SSB inh: 23

How did O=C(CCCSc1ccccc1)Nc1nc(-c2ccccn2)cs1 do in these assays?
Sa RN4220 lethal: 6; ugtP null kill: -4; PriA SSB inh: 36

Results for O=[N+]([O-])c1cnc(Sc2ccncn2)s1 ?
Sa RN4220 lethal: 81; ugtP null kill: 100*; PriA SSB inh: -11

Results for O=C(Nc1nc(-c2ccccn2)cs1)c1ccccc1C(F)(F)F ?
PriA SSB inh: 88*

Results for Cc1cc(C)c(Cn2c(=O)n(-c3ccc(CC(=O)NCCc4ccccc4)cc3)c(=O)c3sccc32)c(C)c1 ?
PriA SSB inh: -9

What do the screens show for `O=C(Nc1nnc(-c2ccc3c(c2)OCCO3)o1)c1cccc(Cl)c1`?
PriA SSB inh: -6

What do the screens show for `CCOC(=O)/C=C(\C)Sc1cc(O)c2ccccc2c1O`?
Sa RN4220 lethal: 97*; ugtP null kill: 93*; PriA SSB inh: 3

Results for O=S(=O)(c1ccccc1)C1CC2CCC(C1)N2S(=O)(=O)C1CC1 (stereo not drawn) ?
PriA SSB inh: 91*

What do the screens show for `Cn1nc(N2CCC[C@H](C(=O)Nc3nc4ccccc4[nH]3)C2)ccc1=O`?
PriA SSB inh: -10

What do the screens show for `CC(CCc1oc2ccc(Cl)cc2c1-c1ccc(C)o1)=NO`?
Sa RN4220 lethal: -3; ugtP null kill: 87*; PriA SSB inh: 32

Results for Cc1ccc(C2CC(c3cccs3)=NN2C(=O)CSc2nnc(CNC(=O)c3ccco3)n2-c2cccc(C(F)(F)F)c2)cc1 (stereo not drawn) ?
PriA SSB inh: 3

How did CC[C@@H](C(=O)NCc1ncc(-c2ccccc2)[nH]1)c1ccccc1 do in these assays?
PriA SSB inh: 1

Results for Nc1nc(-c2ccco2)c(-c2ccco2)s1 ?
Sa RN4220 lethal: 1; ugtP null kill: -2; PriA SSB inh: -2

What do the screens show for `COC(=O)NN=C(CCC(=O)O)c1cccs1`?
Sa RN4220 lethal: 4; ugtP null kill: 5; PriA SSB inh: 0

How did NS(=O)(=O)c1ccc(NC(=O)CN2C(=O)N/C(=C\C=C\c3ccccc3)C2=O)cc1 do in these assays?
PriA SSB inh: 0

Results for O=C(Cc1ccccc1F)N1CCN(c2ccc(-c3ccccn3)nn2)CC1 ?
PriA SSB inh: 34

Results for Cc1ccccc1C(=O)NC(=S)Nc1ccccc1N1CCCC1 ?
Sa RN4220 lethal: 0; ugtP null kill: 85*; PriA SSB inh: 39*

How did O=S(=O)(c1ccc(F)cc1F)N1CCN(c2ccc3nnc(-c4ccco4)n3n2)CC1 do in these assays?
PriA SSB inh: -3

How did CCN(c1ccccc1)c1nc(=O)c2cccnc2s1 do in these assays?
Sa RN4220 lethal: 4; ugtP null kill: 12; PriA SSB inh: 5

What do the screens show for `O=C(Nc1nc(-c2ccccn2)cs1)c1cccc(F)c1`?
PriA SSB inh: 120*

What do the screens show for `FC(F)(F)c1cccc(Cn2c3[n+](c4ccc(C(F)(F)F)cc42)CCCCC3)c1`?
Sa RN4220 lethal: 6; ugtP null kill: 2; PriA SSB inh: -4

Results for Cc1ccc(NN=C(C#N)C(=O)c2ccsc2)cc1 ?
Sa RN4220 lethal: 80; ugtP null kill: 75; PriA SSB inh: -3

How did O=C(c1nnsc1S(=O)c1ccc(Cl)cc1)N1CCOCC1 (stereo not drawn) do in these assays?
Sa RN4220 lethal: 95*; ugtP null kill: 101*; PriA SSB inh: -21

How did CNc1cc(Cl)c2nonc2c1[N+](=O)[O-] do in these assays?
Sa RN4220 lethal: 94*; ugtP null kill: 98*; PriA SSB inh: -13

How did O=C(CCl)N(c1ccccc1)c1c[nH]c2ccccc12 do in these assays?
Sa RN4220 lethal: 91; ugtP null kill: 90*; PriA SSB inh: -12

Results for COC(=O)C(O)(c1ccc(NC(=O)Oc2ccccc2)cc1)C(F)(F)F (stereo not drawn) ?
Sa RN4220 lethal: 6; ugtP null kill: 3; PriA SSB inh: -4

What do the screens show for `CCCCCn1c(NS(=O)(=O)c2ccc(F)cc2)c(C(=O)OCC)c2nc3ccccc3nc21`?
PriA SSB inh: 55*

What do the screens show for `COc1ccc(Cl)cc1NS(=O)(=O)c1ccc2c(c1)NC(=O)CCS2`?
Sa RN4220 lethal: 12; ugtP null kill: 1; PriA SSB inh: -3

What do the screens show for `Cc1ccc(/C=C/C(=O)c2ccc([N+](=O)[O-])o2)cc1`?
PriA SSB inh: -9

How did O=C(COc1ccc(Cl)cc1Cl)NCC1(c2ccc(F)cc2)CCOCC1 do in these assays?
PriA SSB inh: -3

How did S=C(NCCc1ccccc1)NN=C1CCCCCC1 do in these assays?
Sa RN4220 lethal: 6; ugtP null kill: 3; PriA SSB inh: 5

How did CC1(C)S[C@@H]2[C@H](NC(=O)C(NC(=O)N3CCNC3=O)c3ccccc3)C(=O)N2[C@H]1C(=O)O (stereo partly drawn) do in these assays?
Sa RN4220 lethal: 100*; ugtP null kill: 100*; PriA SSB inh: -5

What do the screens show for `O=C(Cc1ccc(F)cc1)N1CCC[C@H](c2nnc(-c3ccsc3)o2)C1`?
PriA SSB inh: -5

Results for CCS(=O)(=O)NCC1(c2cccs2)CCCC1 ?
PriA SSB inh: 0

Results for Cc1cc(N2CCN(S(C)(=O)=O)CC2)ncn1 ?
PriA SSB inh: 5

How did COC(=O)c1ccccc1NC(=S)NC(=O)/C=C/c1cccs1 do in these assays?
PriA SSB inh: 10

What do the screens show for `O=C(CSc1nc2ccccc2[nH]1)Nc1nc(-c2cccc(Br)c2)cs1`?
Sa RN4220 lethal: 99*; ugtP null kill: 99*; PriA SSB inh: 10

How did COc1ccc(C2NCCc3c2[nH]c2ccccc32)cc1COc1ccc(F)cc1 (stereo not drawn) do in these assays?
Sa RN4220 lethal: -1; ugtP null kill: -26; PriA SSB inh: 25

What do the screens show for `COc1cc(NS(C)(=O)=O)c2ncccc2c1`?
PriA SSB inh: 21

Results for CC1(C)CC(NS(=O)(=O)OCC(Cl)(Cl)Cl)c2cc(C#N)ccc2O1 (stereo not drawn) ?
Sa RN4220 lethal: 99*; ugtP null kill: 99*; PriA SSB inh: 6

How did O=C(CCl)c1ccc(O)c2ncccc12 do in these assays?
PriA SSB inh: 121*

How did Oc1cccc2c(NC(=S)Nc3ccc(OC(F)F)cc3)cccc12 do in these assays?
Sa RN4220 lethal: -1; ugtP null kill: 9; PriA SSB inh: 54*

What do the screens show for `Cc1noc(C)c1S(=O)(=O)NCCn1ccnc1-c1ccccn1`?
PriA SSB inh: -11

How did O=C(Nc1nnc(C2=COCCO2)o1)c1cccc(C(F)(F)F)c1 do in these assays?
Sa RN4220 lethal: 95*; ugtP null kill: 82; PriA SSB inh: -1

What do the screens show for `COCCN1CCC(NC(=O)c2cccs2)CC1`?
PriA SSB inh: -14

What do the screens show for `O=C(Nc1cccnc1)OCc1ccccc1`?
Sa RN4220 lethal: -4; ugtP null kill: -4; PriA SSB inh: 4

How did CN(C)c1ccc(-c2nnc3sc(-c4ccccn4)nn23)cc1 do in these assays?
PriA SSB inh: 74*

High-throughput results deposited in PubChem BioAssay by several laboratories.
